Experimental data reported in PubChem BioAssay (Tox21).
Results filed as inconclusive are left out. Activity calls are given as the source filed them. Unless noted, calls come from the whole dose curve; as a rule, active = well fitted curve in the direction sought with a large enough effect in the repeat runs; inconclusive = weak or mixed curves; inactive = no such curve, though single readings can be large; an effect the other way counts as inactive or inconclusive.

What was measured:
[1] = qHTS assay for small molecule agonists of the p53 signaling pathway (AID 651631; calls by dose curve; note: nearly all actives have a fitted effect of over 15% in size)
Outline: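 Agonist mode screen using a stably integrated beta-lactamase gene under p53 response elements in HCT-116 cells. Compound exposure lasts 16 h at 37 °C; fluorescence intensity is measured following 2 h FRET substrate loading.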

[2] = qHTS assay for small molecules that induce genotoxicity in human embryonic kidney cells expressing luciferase-tagged ATAD5 (AID 651632); note: nearly all actives have a fitted effect of over 15% in size
Outline: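 A rise in luciferase signal from ATAD5-tagged HEK293T cells marks genetic stress. Cells were exposed to compounds for 16 hr at 37C, 5% CO2, then luciferase was quantified after a 30 min room-temperature incubation with Amplite.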

[3] = qHTS assay for small molecule agonists of the p53 signaling pathway - cell viability (AID 651633; calls by dose curve;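 note: p53RE-bla HCT reporter cells with a stable beta-lactamase p53 reporter; series mostly up to about 83 µM; nearly all actives have a fitted effect of over 30% in size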)
Outline: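 Viability counter-read: CellTiter-Glo luminescence (30 min, room temperature) in the same p53RE-bla plates. These plates had been exposed to compounds for 16 h at 37 C.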

[4] = qHTS assay for small molecules that induce genotoxicity in human embryonic kidney cells expressing luciferase-tagged ATAD5 - cell viability (AID 651634; calls by dose curve; note: nearly all actives have a fitted effect of over 25% in size)
Outline: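 Cytotoxicity counter-readout: after 15.5 hr compound treatment at 37C, live-cell protease activity in ATAD5-luciferase HEK293T cells measured by CellTiter-Fluor fluorescence, 30 min development at 37C.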

[5] = qHTS assay for small molecule disruptors of the mitochondrial membrane potential - cell viability (AID 720634; calls by dose curve;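 note: human HepG2 liver cancer cells; series mostly up to about 83 µM; nearly all actives have a fitted effect of over 20% in size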)
Outline: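 Cytotoxicity was quantified from ATP content by CellTiter-Glo luminescence in the same wells as the MMP dye read-out. HepG2 (2,000 cells/well) were plated overnight and exposed to compounds for 1 hr at 37 C.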

[6] = qHTS assay for small molecule disruptors of the mitochondrial membrane potential (AID 720635)
Outline: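 Mitochondrial membrane potential tracked with Mito-MPS dye, red aggregates (ex 540/em 590 nm) against green monomers (ex 490/em 535 nm). Compound treatment 1 hr at 37C, dye 30 min in HepG2.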

[7] = qHTS assay to test for compound auto fluorescence at 590 nm (red) in HepG2 cells (AID 720674)
Outline: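 Red autofluorescence (Ex/Em 540/590 nm, Rose Bengal sodium equivalents) was measured in HepG2 cells, 2,000 per well in MEM plus 10% FBS, plated overnight at 37 C. Readings were taken 1 hr after adding 23 nL compound or DMSO, at 37 C and 5% CO2.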

[8] = qHTS assay to test for compound auto fluorescence at 535 nm (green) in HepG2 cells (AID 720675)
[9] = qHTS assay to test for compound auto fluorescence at 460 nm (blue) in HEK293 cells (AID 720678)
Outline: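 Blue read-out at excitation 405 nm and emission 460 nm follows overnight compound exposure of HEK293 cells at 37C in 5% CO2. Activity is given as auto fluorescence equivalency to triamterene.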

[10] = qHTS assay to test for compound auto fluorescence at 590 nm (red) in HEK293 cells (AID 720679)
Outline: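 Red channel, Ex/Em 540/590nm; signal expressed as equivalency to Rose Bengal sodium. HEK293, 2,000 cells/well, 10% dialyzed FBS; 23 nL compound pinned after 4-5 hr attachment; overnight 37C/5% CO2 before reading.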

Measured: Potency

C=CCCCCCCCCC(=O)OCCCC
inactive: all assays above

OC[C@H]1O[C@@H](O[C@@H]2[C@@H](CO)O[C@](O)(CO)[C@H]2O)[C@H](O)[C@@H](O)[C@H]1O
inactive: all assays above

Cc1ccccc1C(N)=O
inactive: all assays above

CCCSSCCC
inactive: all assays above

CN(C)CCCCl
inactive: all assays above

CCCCCCCCCOC(=O)CCCCC(=O)OCCCCCCC
not listed: [6]
inactive: all other assays above

CC(=O)O[C@@H]1CC2CCC1(C)C2(C)C (stereo partly drawn)
inactive: all assays above

O=C(CN1CCNCC1)NC1CCCCC1
inactive: all assays above

NCC1(Cc2noc(=O)[nH]2)CCCCC1
not listed: [6]
inactive: all other assays above

Cc1ncc([N+](=O)[O-])n1CC(C)O (stereo not drawn)
inactive: all assays above

Cc1c(N)cccc1Cl
inactive: all assays above

CC(C)COC(=O)c1ccccc1
inactive: all assays above

COC(C)(OC)OC
not listed: [6]
inactive: all other assays above

CC(C)CCOC(=O)c1ccccc1
inactive: all assays above

CC(=O)OC1CCCCC1C(C)(C)C (stereo not drawn)
inactive: all assays above

Cc1cc(-c2ccccc2)nnc1NCCN1CCOCC1
inactive: all assays above

CC(N)CCCC(C)(C)O (stereo not drawn)
inactive: all assays above

CCCCCC/C=C/C(=O)OC
not listed: [6]
inactive: all other assays above

CC(Oc1cc(Cl)ccc1Cl)C(=O)O (stereo not drawn)
not listed: [6]
inactive: all other assays above

CCCCOCC(C)O (stereo not drawn)
not listed: [6]
inactive: all other assays above

Cn1c(=O)c2[nH]c(Br)nc2n(C)c1=O
not listed: [4] | [6]
inactive: all other assays above

C=CC(=O)CCCCC
not listed: [6]
inactive: all other assays above

O=C(O)c1cc2ccccc2nc1C(=O)O
not listed: [6]
inactive: all other assays above

O=C(O)CONC(=O)c1ccccc1
not listed: [6]
inactive: all other assays above

CC/C(C)=N\O[Si](C)(O/N=C(\C)CC)O/N=C(\C)CC
not listed: [4]
inactive: all other assays above
